Data from PubChem BioAssay (NCATS).
Several values for one entry are separate records, joined by “and”; a condition that tells them apart may be missing. Equal entries are not always repeated. Results filed as inconclusive are left out. Entries that show only a call come without a potency. Activity calls are given as the source filed them. Unless noted, calls come from the whole dose curve; as a rule, active = well fitted curve in the direction sought with a large enough effect; inconclusive = small, poorly fitted or top-dose-only effect, or another doubt; inactive = no such curve, though single readings can be large; an effect the other way counts as inactive or inconclusive.

Assays:
[1] = qHTS assay for small molecule agonists of retinoid X receptor alpha signaling (AID 588544; calls by dose curve; note: potency is the fitted concentration of half-maximal effect); settings: HEK293T RXRa-UAS-bla, beta-lactamase reporter, 18 h; 530 nm emission
[2] = biological target: Retinoic acid receptor RXR-alpha (Homo sapiens) (UniProt P19793); assay: as above; settings: HEK293T RXRa-UAS-bla, beta-lactamase reporter, 18 h; series mostly up to 76.7 µM
Sequence of Retinoic acid receptor RXR-alpha (Homo sapiens) (P19793 whole entry, looked up): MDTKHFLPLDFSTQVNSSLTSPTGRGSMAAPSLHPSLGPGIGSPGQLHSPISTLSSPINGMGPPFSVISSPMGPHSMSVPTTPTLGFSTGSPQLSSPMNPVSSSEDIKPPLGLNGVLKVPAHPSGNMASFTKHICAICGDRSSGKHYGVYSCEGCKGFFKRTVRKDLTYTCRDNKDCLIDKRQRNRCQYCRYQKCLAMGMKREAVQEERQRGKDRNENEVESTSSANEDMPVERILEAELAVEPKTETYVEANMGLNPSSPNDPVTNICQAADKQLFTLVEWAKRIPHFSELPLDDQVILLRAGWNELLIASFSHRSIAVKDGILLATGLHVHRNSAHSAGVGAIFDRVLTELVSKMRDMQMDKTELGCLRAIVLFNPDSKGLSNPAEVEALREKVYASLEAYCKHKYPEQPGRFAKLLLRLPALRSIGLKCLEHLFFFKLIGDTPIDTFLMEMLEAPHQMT

[3] = biological target: Thyroid hormone receptor beta (Homo sapiens) (UniProt P10828); assay: qHTS assay for small molecule agonists of thyroid hormone receptor beta signaling (AID 588545; calls by dose curve); settings: TR-UAS-bla GripTite HEK 293, beta-lactamase ratio, agonist mode, 18 h, percent of T3 response, DMSO as zero; series mostly up to 76.7 µM
Sequence of Thyroid hormone receptor beta (Homo sapiens) (P10828 whole entry, looked up): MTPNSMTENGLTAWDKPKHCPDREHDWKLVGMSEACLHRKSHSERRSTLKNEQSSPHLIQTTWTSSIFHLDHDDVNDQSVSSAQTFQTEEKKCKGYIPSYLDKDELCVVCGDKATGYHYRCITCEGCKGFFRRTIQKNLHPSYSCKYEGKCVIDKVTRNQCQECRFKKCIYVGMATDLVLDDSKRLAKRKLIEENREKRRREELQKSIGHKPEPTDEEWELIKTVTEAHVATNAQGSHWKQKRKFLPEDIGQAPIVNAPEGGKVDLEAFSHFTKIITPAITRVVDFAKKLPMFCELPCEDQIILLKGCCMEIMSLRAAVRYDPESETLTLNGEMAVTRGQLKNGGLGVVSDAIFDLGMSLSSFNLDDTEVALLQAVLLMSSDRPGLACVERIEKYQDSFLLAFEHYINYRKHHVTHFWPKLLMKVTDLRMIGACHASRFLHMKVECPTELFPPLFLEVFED
In short: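 Compounds were tested as agonists in TR-UAS-bla-GripTite HEK 293 cells. After 18 hrs at 37 C, CCF4 substrate was added and fluorescence read after 2 hrs at room temperature.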

[4] = qHTS assay for small molecule antagonists of retinoid X receptor alpha signaling (AID 588546; active = well fitted inhibition curve with a large enough effect in the signal ratio, with a control signal flat, not every such curve was filed as active; the % refers to the signal ratio;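 note: cells stimulated with 9-cis-retinoic acid as agonist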); settings: HEK293T RXRa-UAS-bla, beta-lactamase ratio, antagonist mode; measured here: W530 green channel, cytotoxicity proxy
In short: (§1)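 Beta-lactamase reporter inhibition, read as CCF4 fluorescence ratio (ex 405, em 460/530 nm) after 2 h at RT. HEK293T UAS-bla cells, 2500/well, were stimulated with 9-cis-RA at 500 or 100 nM final alongside test compound for 18 h at 37 C.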

[5] = biological target: Retinoic acid receptor RXR-alpha (Homo sapiens) (UniProt P19793); assay: as above; settings: HEK293T RXRa-UAS-bla, beta-lactamase ratio, antagonist mode
In short: as §1

[6] = biological target: Thyroid hormone receptor beta (Homo sapiens) (UniProt P10828); assay: qHTS assay for small molecule antagonists of thyroid hormone receptor beta signaling (AID 588547; active = well fitted inhibition curve with a large enough effect in the signal ratio, with a control signal flat, not every such curve was filed as active; the % refers to the signal ratio;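 note: cells stimulated with 0.4 nM T3 agonist during compound exposure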); settings: TR-UAS-bla HEK293, beta-lactamase ratio, antagonist mode, 18 h
In short: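 TR-UAS-bla GripTite HEK293 cells in 2% charcoal/dextran FBS medium; compounds 0.59 nM to 92 uM with T3 at 0.4nM final, 18 h at 37 C. Beta-lactamase read by CCF4 fluorescence (460/530 nm); Hill fits gave IC50 and efficacy.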

[7] = biological target: Voltage-gated inwardly rectifying potassium channel KCNH2 (Homo sapiens) (UniProt Q12809); assay: qHTS Assay for Small Molecule Inhibitors of the Human hERG Channel Activity (AID 588834); settings: U2OS BacMam hERG, FluxOR thallium flux fluorescence; series mostly up to 46.1 µM;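 note: lower thallium flux fluorescence means stronger hERG block; nearly all actives have a fitted effect of over 50% in size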; note: potency is the fitted concentration of half-maximal effect
Sequence of Voltage-gated inwardly rectifying potassium channel KCNH2 (Homo sapiens) (Q12809 whole entry, looked up): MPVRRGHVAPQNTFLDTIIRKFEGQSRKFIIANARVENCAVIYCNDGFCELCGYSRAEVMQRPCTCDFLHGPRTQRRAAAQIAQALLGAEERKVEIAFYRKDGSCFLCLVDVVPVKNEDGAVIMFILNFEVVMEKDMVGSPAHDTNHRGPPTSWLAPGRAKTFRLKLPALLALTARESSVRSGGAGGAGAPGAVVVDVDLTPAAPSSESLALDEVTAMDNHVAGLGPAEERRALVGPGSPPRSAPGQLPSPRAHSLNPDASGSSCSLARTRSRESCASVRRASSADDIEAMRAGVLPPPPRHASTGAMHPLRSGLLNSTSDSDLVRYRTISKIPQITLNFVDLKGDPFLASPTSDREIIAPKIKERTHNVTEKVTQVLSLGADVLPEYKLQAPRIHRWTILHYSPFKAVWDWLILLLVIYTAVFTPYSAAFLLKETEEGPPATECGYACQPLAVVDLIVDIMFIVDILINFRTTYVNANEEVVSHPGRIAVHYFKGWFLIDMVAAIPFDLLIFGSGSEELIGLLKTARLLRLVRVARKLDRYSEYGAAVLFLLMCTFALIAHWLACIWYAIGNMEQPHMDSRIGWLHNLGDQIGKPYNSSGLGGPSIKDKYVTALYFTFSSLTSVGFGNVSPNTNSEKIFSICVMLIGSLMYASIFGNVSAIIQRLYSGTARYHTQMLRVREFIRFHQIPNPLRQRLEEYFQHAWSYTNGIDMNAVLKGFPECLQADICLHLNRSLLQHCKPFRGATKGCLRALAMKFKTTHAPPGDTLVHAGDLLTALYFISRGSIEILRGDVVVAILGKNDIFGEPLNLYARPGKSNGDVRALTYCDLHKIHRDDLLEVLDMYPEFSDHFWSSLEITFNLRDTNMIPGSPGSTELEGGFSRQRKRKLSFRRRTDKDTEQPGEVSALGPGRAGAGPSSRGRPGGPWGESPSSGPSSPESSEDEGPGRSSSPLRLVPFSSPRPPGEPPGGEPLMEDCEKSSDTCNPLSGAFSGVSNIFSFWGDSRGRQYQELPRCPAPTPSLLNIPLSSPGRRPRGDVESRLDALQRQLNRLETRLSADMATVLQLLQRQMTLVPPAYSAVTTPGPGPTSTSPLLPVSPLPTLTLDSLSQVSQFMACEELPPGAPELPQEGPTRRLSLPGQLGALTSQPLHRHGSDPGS
In short: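 Thallium serves as surrogate for K+ influx through BacMam-delivered hERG in U2OS cells. Compounds are added for about 10 minutes after dye loading; stimulation buffer then starts flux, monitored kinetically on FDSS.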

[8] = biological target: Luciferin 4-monooxygenase (Photinus pyralis) (UniProt P08659); assay: Biochemical firefly luciferase enzyme assay for NPC (AID 624030);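 note: purified P. pyralis luciferase at 10 nM with luciferin and ATP substrate; nearly all actives have a fitted effect of over 70% in size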; settings: purified P. pyralis luciferase, luminescence, 5 min; series mostly up to 58.6 µM
Sequence of Luciferin 4-monooxygenase (Photinus pyralis) (P08659 whole entry, looked up): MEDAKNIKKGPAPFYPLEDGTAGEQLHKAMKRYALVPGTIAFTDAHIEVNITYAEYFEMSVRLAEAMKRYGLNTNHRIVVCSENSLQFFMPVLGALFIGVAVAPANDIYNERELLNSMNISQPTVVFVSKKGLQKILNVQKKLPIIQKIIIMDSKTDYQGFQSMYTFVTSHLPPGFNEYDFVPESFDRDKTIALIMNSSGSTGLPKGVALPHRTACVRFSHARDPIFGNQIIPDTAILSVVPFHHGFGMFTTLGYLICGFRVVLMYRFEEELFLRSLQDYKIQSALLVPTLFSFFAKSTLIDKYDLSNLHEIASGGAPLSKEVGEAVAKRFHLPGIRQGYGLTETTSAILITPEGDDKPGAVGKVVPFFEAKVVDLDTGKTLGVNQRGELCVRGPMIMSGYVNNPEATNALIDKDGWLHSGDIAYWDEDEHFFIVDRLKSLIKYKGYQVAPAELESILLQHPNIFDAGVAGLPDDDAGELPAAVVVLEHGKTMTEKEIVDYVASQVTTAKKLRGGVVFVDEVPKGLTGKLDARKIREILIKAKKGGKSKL
In short: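 Purified P. pyralis luciferase at 10 nM in 50 mM Tris Acetate (final), luminescence read within 5 minutes of enzyme addition to compounds. Activity normalised to PTC124 versus DMSO; concentration-response curves classed by r2, magnitude and activity.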

[9] = S16 Schwann cell viability assay (CellTiter-Glo assay) (AID 624031); settings: S16 rat Schwann cells viability, 24 h; series mostly up to 57.5 µM;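 note: native untransfected S16 rat Schwann cells; cellular ATP luminescence as a viability measure; nearly all actives have a fitted effect of over 70% in size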
In short: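 Concentration-effect curves come from CellTiter-Glo luminescence of S16 rat Schwann cells after 24 h compound exposure. Each reading was normalized to DMSO wells (0%) and wells without cells, and curves were ranked by r2 and response magnitude.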

[10] = S16 Schwann cell PMP22 intronic element firefly luciferase assay (AID 624032); settings: S16 rat Schwann cells, PMP22 element FLuc, 24 h; series mostly up to 57.5 µM; note: nearly all actives have a fitted effect of over 30% in size; note: potency is the fitted concentration of half-maximal effect
In short: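 Rat S16 Schwann cells stably carrying firefly luciferase driven by a PMP22 intronic element, in 10% FBS, treated 24 h at 37 C. ONE-Glo luminescence normalized to PTC124 control and DMSO (0%); curves classed by r2, magnitude and activity.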

Row | SMILES | max response [1] | Potency [2] | outcome [3] | max response [4] | max response [5] | activity change % (negative = inhibition) [6] | Potency [7] | Potency [8] | outcome [9] | Potency [10]
1 | O=C(O)CCCc1ccc(N(CCCl)CCCl)cc1 | 15.5% and 20.9% | inactive | inactive | 6.94% and -4.83% | 8.7% (inactive) and 8.13% (inactive) | 16.9% (inactive) and 14.1% (inactive) | inactive | inactive | inactive | 
2 | COC(=O)[C@@H](N)CCCN/C(N)=N/[N+](=O)[O-] |  |  |  |  |  |  | inactive |  |  | 
3 | O=P1(N(CCCl)CCCl)NCCCO1 (configuration not stated) | 8.36% and -10.5% | inactive | inactive | -4.41% and 6% | 8.47% (inactive) and -0.0175% (inactive) | -0.786% (inactive) | inactive | inactive | inactive | inactive
4 | CC(=O)OCC1=C(C(=O)O)N2C(=O)[C@@H](N)[C@H]2SC1 |  |  |  |  |  |  | inactive |  |  | 
5 | C[C@]12CCC(=O)C=C1CC[C@@H]1[C@@H]2CC[C@]2(C)C(=O)CC[C@@H]12 |  |  | inactive | 24.5% | 1.25% (inactive) | 12.5% (inactive) | inactive | inactive | inactive | inactive
6 | CCC(C)(C)c1ccc(O)cc1 | -12.7% and -6.48% | inactive | inactive | -6.99% and -5.65% | 7.35% (inactive) and 8.15% (inactive) | 9.09% (inactive) | inactive | inactive | inactive | inactive
7 | [N-]=[N+]=CC(=O)OC[C@H](N)C(=O)O | -12% | inactive | inactive | -15.7% | 7.74% (inactive) | 10.8% (inactive) |  |  |  | 
8 | O=C(Oc1ccccc1)c1ccccc1O | 23.5% | inactive |  |  |  |  |  |  |  | 
9 | O=C1c2ccccc2C(=O)c2ccccc21 | -19.1% | 35.5 µM (active) | inactive | -16.5% | -15.9% (inactive) | -1.19% (inactive) | inactive | inactive | inactive | inactive
10 | CCC1(c2ccc(N)cc2)CCC(=O)NC1=O (configuration not stated) |  |  |  |  |  |  | inactive |  |  | 
11 | CN=C1CN(O)C(c2ccccc2)=c2cc(Cl)ccc2=N1 |  |  |  |  |  |  | inactive |  |  | 
12 | COc1cc(OC)c(OC)cc1C=O |  |  |  | -5.72% | -9.79% (inactive) |  | inactive | inactive |  | 
13 | CN1C[C@H](C(=O)N[C@]2(C)O[C@@]3(O)[C@@H]4CCCN4C(=O)[C@H](Cc4ccccc4)N3C2=O)C=C2c3cccc4[nH]cc(c34)C[C@H]21 |  |  | inactive |  |  |  | 12.6 µM (active) | inactive |  | 
14 | C[C@@H](N)[C@@H](O)c1ccccc1 |  |  |  |  |  |  | inactive |  |  | 
15 | Nc1ccc([As](=O)(O)O)cc1 | -10% | inactive | inactive | -13.3% | -8.6% (inactive) | 0.893% (inactive) | inactive | inactive | inactive | inactive
16 | COP(=S)(OC)Oc1cc(Cl)c(Cl)cc1Cl | -2.58% | inactive | inactive | 1.09% | -5.5% (inactive) | 19.2% (inactive) |  | inactive |  | 
17 | COP(=S)(OC)SCN1C(=O)c2ccccc2C1=O |  |  | inactive |  |  | -12.6% (inactive) | inactive | inactive | inactive | inactive
18 | Clc1ccc(C(c2ccc(Cl)cc2)C(Cl)(Cl)Cl)cc1 |  |  | inactive |  |  | -20.1% (inactive) and -18.4% (inactive) | 31.6 µM (active) | inactive | inactive | 10.2 µM (active)
19 | CCCC(C)(COC(N)=O)COC(N)=O |  |  | inactive | -3.53% | -3.87% (inactive) | 14.4% (inactive) | inactive | inactive | inactive | inactive
20 | COC(=O)C(c1ccccc1)C1CCCCN1 (configuration not stated) |  |  | inactive | -4.37% | -5.94% (inactive) | 13% (inactive) | inactive | inactive | inactive | inactive
21 | Nc1nc(N)nc(NC2CC2)n1 | -19.4% | inactive | inactive | -17.8% | 6.27% (inactive) | -23% (inactive) | inactive | inactive | inactive | inactive
22 | CC(C)c1cccc(C(C)C)c1O | -14.1% | inactive | inactive | 2.4% | 16.4% (inactive) | -3.45% (inactive) | inactive | inactive | inactive | inactive
23 | CC(C)NC(C)C | -5.82% | inactive | inactive | -16.3% | 9.42% (inactive) |  | inactive | inactive |  | inactive
24 | C[C@]12CCC(=O)C=C1CC[C@@H]1[C@@H]2CC[C@@]2(C)[C@H]1CC[C@]2(C)O | -11.4% | inactive | inactive | -11.8% | 36.9% (inactive) |  | inactive | inactive |  | 
25 | COP(=S)(OC)Oc1ccc(SC)c(C)c1 | -8.01% and -11.8% | inactive | inactive | -22.3% and -7.85% | -5.05% (inactive) and -30% (inactive) | -0.0791% (inactive) |  |  | inactive | 
26 | Nc1ccccc1 | 9.36% | inactive | inactive | -11.1% | 4.87% (inactive) | -1.42% (inactive) | inactive | inactive |  | 
